{"source": "PubChem BioAssay (Tox21)", "note": "Several values for one entry are separate records, joined by “and”; a condition that tells them apart may be missing. Equal values may be shown once. Results filed as inconclusive are left out. A call without a number means that no potency is given here. More than one record can exist for a structure, and the calls need not agree. Activity calls are given as the source filed them. Calls come from the whole dose curve; as a rule, active = well fitted cell-killing curve with a large enough effect in the repeat runs; inconclusive = weak or mixed curves, or effect the other way; inactive = flat fitted curve, though single readings scatter. Potency is the fitted concentration of half-maximal effect."}
{"assay": "qHTS assay to identify small molecule agonists of the estrogen receptor beta (ER-beta) signaling pathway - cell viability counter screen (AID 1259380); note: nearly all actives have a fitted effect of over 30% in size", "details": "ER-beta-bla HEK293T viability, CellTiter-Glo luminescence, 16 h; series mostly up to 92.4 µM; activity change, negative = cytotoxicity: at the top concentration", "from_the_text": "National Center for Advancing Translational Sciences [NCATS]\nNIH Chemical Genomics Center [NCGC]\nU.S. Environmental Protection Agency [EPA]\nNational Institutes of Environmental Health Sciences [NIEHS]\nNational Toxicology Program [NTP]\nU.S. Food and Drug Administration [FDA]\nEstrogen receptor (ER), a nuclear hormone receptor, plays an important role in development, metabolic homeostasis and reproduction. Two subtypes of ER, ER-alpha and ER-beta, have similar expression patterns with some uniqueness in both types. Endocrine disrupting chemicals (EDCs) and their interactions with steroid hormone receptors like ER causes disruption of normal endocrine function. To identify the compounds that activate ER signaling, an ER beta-UAS-bla GripTite cell line (Life Technologies, Madison, WI, USA) containing a beta-lactamase reporter gene under the control of an UAS response element was used to screen Tox21 10K compound library. The cytotoxicity of the Tox21 compound library against the ER-beta-bla cell line was tested in parallel by measuring the cell viability using CellTiter-Glo assay in the same wells.\nTox21 Assay Protocol Summary:\nER-beta-UAS-bla HEK293T cells were dispensed at 2,000 cells/5 uL of assay medium containing 2% charcoal stripped FBS per well into black wall/clear-bottom 1536-well plates using a Multidrop Combi (ThermoFisher Scientific, Waltham, MA) dispenser. After the assay plates were incubated at a 37C and 5% CO2 for 6 hr, 23 nL of compounds dissolved in DMSO, positive controls or DMSO only was transferred to the assay plate by a Pintool station (Kalypsys, San Diego, CA). The plates were incubated at 37C and 5% CO2 for 16 hr. Then 1 uL of LiveBLAzerTM B/G FRET substrate was added using a BioRAPTR FRD (Flying Reagent Dispenser, Aurora Discovery, San Diego, CA) and then the plates were incubated at room temperature for 2 hours, and fluorescence intensity was measured by an Envision plate reader (PerkinElmer, Shelton, CT). For cell viability readout that measures cytotoxicity, 4 uL/well of CellTiter-Glo reagent was added into the assay plates using a FRD. After 30 min incubation at room temperature, the luminescence intensity in the plates was measured using a ViewLux (PerkinElmer) plate reader."}
{"smiles": "Cc1ccc(C(=O)O)o1", "Potency": "inactive"}
{"smiles": "S=c1nc[nH]c2nc[nH]c12", "Potency": "7.51 µM (active) and 3.35 µM (active)"}
{"smiles": "CCCCNC(N)=O", "Potency": "inactive"}
{"smiles": "C=C(C)C(=O)OCCCCCC", "Potency": "inactive"}
{"smiles": "C=C(C)C(=O)OCCC[Si](OC)(OC)OC", "Potency": "inactive"}
{"smiles": "Cc1ccc(C)c(C)c1", "Potency": "inactive"}
{"smiles": "CCCCCC/C=C/CCCCCCCC(=O)O", "Potency": "inactive"}
{"smiles": "O=S(=O)(O)c1cc(S(=O)(=O)O)c2c(N=Nc3ccccc3)c(O)ccc2c1", "Potency": "inactive"}
{"smiles": "CC1COc2ccccc2N1C(=O)C(Cl)Cl", "note": "(stereo not given)", "Potency": "inactive"}
{"smiles": "CCC(=O)O", "Potency": "inactive"}
{"smiles": "Cn1c([N+](=O)[O-])cnc1COC(N)=O", "Potency": "inactive"}
{"smiles": "Clc1ccc(Cl)c(Cl)c1Cl", "Potency": "inactive"}
{"smiles": "Nc1cc(-c2ccncc2)c[nH]c1=O", "activity change, negative = cytotoxicity": "-9.77% [at 42.5 µM] (inactive)"}
{"smiles": "CC(C)(C)C(=O)C1C(=O)c2ccccc2C1=O", "activity change, negative = cytotoxicity": "0.915% (inactive)"}
{"smiles": "C=C1C2CCC(C2)C1(C)C", "note": "(stereo not given)", "Potency": "inactive"}
{"smiles": "CC(C)(CO)COC(=O)C(C)(C)CO", "Potency": "inactive"}
{"smiles": "COC(=O)c1ccc(C(=O)OC)cc1", "Potency": "6.19 µM (active) and inactive"}
{"smiles": "CCCCCCCCCCCCOCC1CO1", "note": "(stereo not given)", "activity change, negative = cytotoxicity": "-1.46% (inactive)"}
{"smiles": "O=Nc1ccc(O)cc1", "Potency": "inactive"}
{"smiles": "Cc1ccc(N)c(S(=O)(=O)O)c1", "Potency": "inactive"}
{"smiles": "CS(=O)(=O)Nc1ccc([N+](=O)[O-])cc1Oc1ccccc1", "activity change, negative = cytotoxicity": "-11.3% [at 42.5 µM] (inactive)"}
{"smiles": "CC(=O)Nc1ccc(C(=O)O)cc1", "Potency": "inactive"}
{"smiles": "CC1=C(/C=C/C(C)=C/C=C/C(C)=C/CO)C(C)(C)CCC1", "activity change, negative = cytotoxicity": "-12.2% (inactive)"}
{"smiles": "C=C(C#N)C(=O)OCC", "Potency": "inactive"}
{"smiles": "OC[C@@H](O)[C@@H](O)[C@H](O)[C@@H](O)CO", "Potency": "inactive"}
{"smiles": "CCCCC(CC)COC(C)=O", "note": "(stereo not given)", "Potency": "inactive"}
{"smiles": "Nc1c(S(=O)(=O)O)cc(Br)c2c1C(=O)c1ccccc1C2=O", "activity change, negative = cytotoxicity": "-0.788% [at 42.5 µM] (inactive)"}
{"smiles": "C[C@@H](O)[C@H]1C(=O)N2C(C(=O)O)=C(S[C@@H]3CN[C@H](C(=O)N(C)C)C3)[C@H](C)[C@H]12", "Potency": "inactive"}
{"smiles": "CC(C)NCC(O)COc1cccc2ccccc12", "note": "(stereo not given)", "Potency": "55 µM (active) and 54.5 µM (active)"}
{"smiles": "O=C1O[C@H](CO)[C@@H](O)[C@H](O)[C@H]1O", "Potency": "inactive"}
{"smiles": "CCCCOCCOCCOC(=O)CCCCC(=O)OCCOCCOCCCC", "Potency": "inactive"}
{"smiles": "CCCCOCCO", "Potency": "inactive"}
{"smiles": "CCCCCCCCC", "Potency": "inactive"}
{"smiles": "CCCCCCOC(C)=O", "Potency": "inactive and 30.6 µM (active)"}
{"smiles": "CC[Si](OC(C)=O)(OC(C)=O)OC(C)=O", "Potency": "inactive"}
{"smiles": "O=C(Oc1ccccc1)c1ccc(O)cc1", "activity change, negative = cytotoxicity": "-10.1% (inactive)"}
{"smiles": "OCC#CCO", "Potency": "inactive"}
{"smiles": "C=C(C)C(=O)OCCCCCCCCCCCC", "Potency": "inactive"}
{"smiles": "C=C1CC[C@H](O)CC1=C/C=C1\\CCC[C@]2(C)[C@@H]([C@H](C)/C=C/[C@H](C)C(C)C)CC[C@@H]12", "Potency": "24.1 µM (active) and 30.6 µM (active)"}
{"smiles": "CCCCCCCCCCCCN", "Potency": "inactive and 30.6 µM (active)"}
